Screening results: PubChem, National Center for Advancing Translational Sciences (NCATS)
mIDH1 inhibitor – qHTS for Inhibitors of mutant isocitrate dehydrogenase 1 (IDH1): qHTS; IDH1-R132H enzyme, NADPH consumption, diaphorase/resazurin fluorescence; AID 602179, 2012; 0.093% of 390,000 active; Potency, µM (highest dose often 76.6 µM), most hits filed as inhibitors; further: nearly all actives have a fitted effect of over 65% in size
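IDH1-R132H (0.5 ug/mL) preincubated 30 min with compound, then NADPH (0.016 mM) and alpha-KG (2 mM) added; 80 min at RT, pH 7.5. Remaining NADPH coupled via diaphorase/resazurin to fluorescence (540/590 nm); concentration-response curves normalized to no-enzyme control.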
A549 viability – Nrf2 qHTS screen for inhibitors: counterscreen for cytotoxicity; 0.16% of 390,000 active; AID 504648, 2011; A549 ARE-Fluc cells, CellTiter-Fluor viability, 18-24 h; Potency, µM (doses to about 46 µM), usual class: inhibitors
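A549 ARE_Fluc cells in 5% FBS OPTI-MEM were exposed to compounds in concentration-response for 18-24 h at 37 deg C. Viability was read by CellTiter-Fluor fluorescence (Ex 405/Em 525) after 30 min, before the luciferase read.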
Nrf2 inh – Nrf2 qHTS screen for inhibitors. 2.1% of 360,000 active. Potency, µM (doses to about 46 µM), hits mostly inhibitors. A549 ARE-Fluc reporter, luciferase luminescence, 18-24 h; further: nearly all actives have a fitted effect of over 60% in size
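In this cell-based qHTS, ARE-driven firefly luciferase in A549 cells reports Nrf2 activity; the luminescent signal after BugLite lysis is the measured value, with a prior CellTiter-Fluor read for cell health.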
rTrxR1 inhibitor – qHTS Assay for Inhibitors of Mammalian Selenoprotein Thioredoxin Reductase 1 (TrxR1): qHTS; Thioredoxin reductase 1, cytoplasmic (Rattus norvegicus), O89049; recombinant rTrxR1, NADPH fluorescence consumption, selenite substrate; Potency, µM (doses to about 114 µM), most hits filed as inhibitors; 1% of 390,000 active; AID 588453, 2011; further: nearly all actives have a fitted effect of over 65% in size
Target sequence (O89049 whole entry, looked up): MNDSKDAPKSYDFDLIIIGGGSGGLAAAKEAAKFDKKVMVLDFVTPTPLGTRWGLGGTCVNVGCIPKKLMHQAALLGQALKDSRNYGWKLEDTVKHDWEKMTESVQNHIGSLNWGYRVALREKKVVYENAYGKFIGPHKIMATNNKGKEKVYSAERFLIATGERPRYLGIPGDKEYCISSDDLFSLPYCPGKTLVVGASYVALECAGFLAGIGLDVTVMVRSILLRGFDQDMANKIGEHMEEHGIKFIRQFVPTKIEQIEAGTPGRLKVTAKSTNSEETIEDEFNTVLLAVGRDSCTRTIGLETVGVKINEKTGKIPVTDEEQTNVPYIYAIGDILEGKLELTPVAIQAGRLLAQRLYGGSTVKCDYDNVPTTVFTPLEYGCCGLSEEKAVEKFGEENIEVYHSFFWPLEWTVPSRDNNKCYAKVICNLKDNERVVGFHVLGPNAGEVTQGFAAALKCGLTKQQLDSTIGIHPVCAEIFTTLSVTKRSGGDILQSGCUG
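Rat TrxR1 (90 nM in the dispensed reagent) was pre-reduced with 400 uM NADPH for 5 min at room temperature, then incubated with compound for 15 min. After 400 uM selenite was added, NADPH fluorescence (Ex 340/Em 450 nm) was followed for 8 min.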
Mito fusion act – qHTS Assay for Small Molecule Inhibitors of Mitochondrial Division or Activators of Mitochondrial Fusion | S. cerevisiae fusion-defective mutant growth rescue, CellTiterGlo 48 h | Potency, µM (top dose mostly 46.1 µM), hits mostly activators | 0.23% of 320,000 active; further: nearly all actives have a fitted effect of over 45% in size
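Temperature-sensitive fusion-defective S. cerevisiae (e.g. fzo1-1, mgm1-5) were grown with compound in YPEG medium (3% ethanol, 3% glycerol) for 48 hours at 37C. Growth rescue was measured as viability by CellTiterGlo luminescence after 10 minutes at ambient.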
TrxR1 substrate – qHTS Assay for Substrates of Mammalian Selenoprotein Thioredoxin Reductase 1 (TrxR1): qHTS; Thioredoxin reductase 1, cytoplasmic (Rattus norvegicus), O89049; AID 588456, 2011; 0.01% of 390,000 active; Potency, µM (titrated, usually from 114 µM); purified TrxR1 substrate turnover, NADPH consumption readout; further: nearly all actives have a fitted effect of over 50% in size
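Rat TrxR1, dispensed at 90 nM, was prereduced with 400 uM NADPH (final) for 5 min at ~22 deg C, then incubated with compound 15 min before 400 uM selenite. A first-read NADPH fluorescence drop versus no-compound background flagged substrates.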
Of the large screens only hits and unclear results are named; the others gave an inactive call. In the library only some 3.1% were active in any assay of this set; here they are far more common. The call rests on the fitted dose curve; in most records, active means well fitted curve in the direction sought with a large enough effect; inconclusive means small, poorly fitted or top-dose-only effect, or another doubt; inactive means no such curve, though single readings can be large; an effect the other way counts as inactive or inconclusive.

CCN(CC)S(=O)(=O)c1ccc(/C=C/C(=O)Nc2ccc(N3CCOCC3)cc2)cc1	Nrf2 inh 16µM
CCOc1ccc(C(C)=O)cc1COC(=O)c1ccccc1C(=O)N(C)Cc1ccccc1	rTrxR1 inhibitor 50µM, Mito fusion act inconclusive
COc1cc(NC(=O)c2cc3c(C)nc4ccccc4c3o2)cc(OC)c1OC	none
O=c1oc2ccccc2c(N2CCN(c3ccccc3F)CC2)c1CN1CCCC1	none (no result: Mito fusion act)
COc1ccc(CN(C)C(=O)CNC(=O)c2sc3ccccc3c2Cl)c(OC)c1OC	Nrf2 inh inconclusive (no result: Mito fusion act)
O=C(CSc1cn(CC(=O)N2CCCCCC2)c2ccccc12)Nc1ccccc1F	Nrf2 inh 20.6µM (no result: Mito fusion act)
CCc1ccc(-c2nc(CS(=O)CC(=O)NC3CC3)c(C)o2)cc1 (stereo not drawn)	rTrxR1 inhibitor 16µM
CC(C)c1ccc(/C=C/C(=O)Nc2ccc(CN3CCOCC3)cc2)cc1	A549 viability inconclusive, Nrf2 inh 23µM
O=[N+]([O-])c1ccc(/C=N/NC(=S)Nc2ccccc2F)o1	none
CCn1c(SCC(=O)NCc2ccco2)nnc1-c1cccs1	rTrxR1 inhibitor 14.1µM (no result: Nrf2 inh)
CC(=O)Nc1ccc(S(=O)(=O)NCCSCc2cccc(Cl)c2)cc1	none
O=C(/C(Br)=C/Nc1cc(Cl)ccc1Cl)C(F)(F)F	rTrxR1 inhibitor 39.8µM
O=C(CC(Sc1ccc(Br)cc1)C(=O)O)c1ccc(F)cc1 (stereo not drawn)	Nrf2 inh inconclusive, rTrxR1 inhibitor 28µM
Cn1c(=O)c2[nH]c(COc3ccc(C(C)(C)C)cc3)nc2n(C)c1=O	Nrf2 inh 12µM
CC(=O)c1ccc(-n2c(CCC(=O)O)ccc2-c2cccs2)cc1	rTrxR1 inhibitor 32µM
CC1CCc2onc(C(=O)N3CCN(c4ccc(Cl)cc4)CC3)c2C1 (stereo not drawn)	Nrf2 inh 20.6µM (no result: Mito fusion act)
O=C(C[n+]1c2ccccc2cc2ccccc21)c1ccc(F)cc1	none (no result: mIDH1 inhibitor, A549 viability, Nrf2 inh, Mito fusion act)
COc1ccc(Cl)cc1NC(=O)CSc1nnc2[nH]c(=O)cc(C)n12	none (no result: Nrf2 inh, Mito fusion act)
O=C(Cc1ccccc1)NC1CC(=O)N(c2ccccc2)C1 (stereo not drawn)	none (no result: Nrf2 inh, Mito fusion act)
CSc1nnc(N2C(=O)C(O)=C(C(=O)c3ccco3)C2c2ccccc2F)s1 (stereo not drawn)	rTrxR1 inhibitor 7.9µM
CCN(CC)CC#CCC(O)(c1ccccc1)C1CCCCC1 (stereo not drawn)	none
CCOc1nc2c(c(=O)n(C)c(=O)n2C)n1Cc1ccccc1Cl	Nrf2 inh 18.4µM
COc1cccc(NC(=O)COc2ccc(C(=S)N3CCN(C)CC3)cc2OC)c1	Nrf2 inh 13µM
CC(C)Cn1c(=O)c2c(nc3n2CCCN3Cc2ccccc2)n(C)c1=O	Nrf2 inh 12µM
CC(C)(C)OC(=O)N1CCC(c2nnc(SCc3ccccc3)o2)CC1	Nrf2 inh 11.6µM (no result: Mito fusion act)
Cc1onc(-c2ccc3c(c2)OCO3)c1-c1ccc2[nH]ccc2c1	Nrf2 inh 15µM
Cc1nc([N+](=O)[O-])cn1CC(=O)c1ccc(Cl)cc1	none
COc1cc2c(cc1OC)C1(Nc3c-2c(Cc2ccccc2)nn3-c2ccccc2)C(=O)Nc2ccccc21 (stereo not drawn)	A549 viability inconclusive, Nrf2 inh 11.6µM
CC(=O)c1c(C)[nH]c2ccc(OCC(O)CNCCc3ccccc3)cc12 (stereo not drawn)	none (no result: mIDH1 inhibitor, A549 viability, Nrf2 inh, Mito fusion act)
CC1(c2nnc(-c3ccccc3)o2)CC(c2cccc(Cl)c2)=NO1 (stereo not drawn)	Nrf2 inh inconclusive, Mito fusion act 3.2µM
COc1ccc(-c2ccc3ncnc(NCc4nc(C)cs4)c3c2)cc1OC	Nrf2 inh inconclusive (no result: mIDH1 inhibitor, rTrxR1 inhibitor, Mito fusion act, TrxR1 substrate)
Nc1ccc2c(c1)C(=O)C(=O)c1ccccc1-2	A549 viability inconclusive, rTrxR1 inhibitor 6.31µM, TrxR1 substrate 3.98µM (no result: Nrf2 inh)
Cc1cccc(C)c1Nc1c(-c2ccsc2)nc2ccc(Cl)cn12	none (no result: Mito fusion act)
CCOC(=O)c1ccc(N2C(=O)c3n[nH]c(C)c3C2c2ccccc2)cc1 (stereo not drawn)	Nrf2 inh inconclusive
Cc1ccc(-c2n[nH]c3c2C(c2cccs2)N(c2ccc(Cl)cc2)C3=O)cc1 (stereo not drawn)	A549 viability inconclusive (no result: Mito fusion act)
Oc1ccc(CNc2cccc(F)c2)c2cccnc12	Nrf2 inh inconclusive (no result: mIDH1 inhibitor, rTrxR1 inhibitor, Mito fusion act, TrxR1 substrate)
